# Hits are enriched below; roughly 11% of the tested compounds scored in any of these assays.
# HEK293 tox = kills HEK 293 cells | hit rate 6.6% among 94,000 | Potency, µM (top dose mostly 115 µM), for the others: top-dose activity change, negative = cytotoxicity, usual class: inhibitors | HEK 293 viability, ATP luminescence (CellTiter-Glo), 48-72 h; further: nearly all actives have a fitted effect of over 60% in size
#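 Cells seeded first (HEK 293, 250 cells/well), then compound added by pintool. Incubation ran 48 or 72 hr at 37 degree Celsius. CellTiter-Glo was added and luminescence imaged after 10 min at room temperature.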
# NPR1 antag = human Npr1 receptor antagonism | Potency, µM (highest dose often 46.3 µM), without a hit: at the highest dose activity change, negative = inhibition, actives largely listed as inhibitors | HEK293 hNpr1 GloSensor cGMP, ANP-stimulated luminescence | P16066 | hit rate 1.6% among 76,000; calls by dose curve; further: nearly all actives have a fitted effect of over 60% in size
#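 Compound pre-incubated 30 min at room temperature on GloSensor-loaded HEK293 cells stably carrying hNpr1 and the pGS-40F cGMP biosensor. Stimulation uses hNppA at 0.1 nM final; luminescence is taken at baseline and 20 min post-agonist.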
# FLuc inh = Photinus pyralis luciferase inhibition; purified P. pyralis luciferase, luminescence, biochemical; Potency, µM (top dose mostly 115 µM), actives largely listed as inhibitors; hit rate 2.5% among 76,000; further: nearly all actives have a fitted effect of over 65% in size
# Target sequence (P08659 whole entry, looked up): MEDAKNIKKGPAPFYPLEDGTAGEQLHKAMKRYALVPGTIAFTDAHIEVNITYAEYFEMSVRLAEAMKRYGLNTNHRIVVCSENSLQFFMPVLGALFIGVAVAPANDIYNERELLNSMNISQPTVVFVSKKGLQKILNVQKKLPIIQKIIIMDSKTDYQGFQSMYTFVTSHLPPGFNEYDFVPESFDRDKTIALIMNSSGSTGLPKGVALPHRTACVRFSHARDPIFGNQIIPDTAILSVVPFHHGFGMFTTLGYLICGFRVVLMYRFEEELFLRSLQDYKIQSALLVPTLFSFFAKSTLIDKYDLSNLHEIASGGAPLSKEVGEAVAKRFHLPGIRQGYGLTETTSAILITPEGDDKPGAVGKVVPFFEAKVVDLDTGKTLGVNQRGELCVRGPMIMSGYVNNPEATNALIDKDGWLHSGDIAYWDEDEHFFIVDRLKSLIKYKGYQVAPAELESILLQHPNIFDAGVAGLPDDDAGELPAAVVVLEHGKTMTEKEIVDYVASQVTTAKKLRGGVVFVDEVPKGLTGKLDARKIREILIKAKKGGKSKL
#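 Biochemical qHTS: compound (6-point titration) added to 10uM D-luciferin plus 10uM ATP in Tris acetate pH 7.5 buffer with Mg, Tween-20 and BSA, then purified enzyme at 10nM; light output imaged.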
# NIH3T3 tox = NIH 3T3 cell cytotoxicity; NIH 3T3 viability, CellTiter-Glo ATP luminescence, 48-72 h; Potency, µM (top dose mostly 96.7 µM), without a hit: top-dose activity change, negative = cytotoxicity, most hits filed as inhibitors; hit rate 4.3% among 94,000; AID 1345082; further: nearly all actives have a fitted effect of over 55% in size
#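 Viability of NIH 3T3 cells after 48 or 72 hr compound treatment at 37 °C was assessed by CellTiter-Glo, with luminescence imaged following a 10 min room-temperature step.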
# * hit, by the source's call; i = inactive; ? = inconclusive; · = no result given; [ ] = another dose, or the depositor's remark. Unless noted, the call rests on the fitted dose curve; in most records, active means well fitted curve in the direction sought with a large enough effect; inconclusive means small, poorly fitted or top-dose-only effect, or another doubt; inactive means no such curve, though single readings can be large; an effect the other way counts as inactive or inconclusive. On the % scale 0 is the no-effect control and ±100 the full control effect; potency means the concentration at half of the fitted maximal effect.
SMILES,HEK293 tox,NPR1 antag,FLuc inh,NIH3T3 tox
CCCCc1cc(C[C@H]2CNCC[C@H]2CC(=O)N2CCC(Cc3ccccc3)CC2)no1,?,2%,i,28µM*
O=c1c2nc(OCc3ccc(F)cc3)ccc2ncn1Cc1ccccn1,?,-9%[70.6 µM],i,?
O=C1CO[C@H]2CCN(Cc3ccccc3Cl)CC[C@@H]2N1CCc1cccnc1,?,-29%[70.6 µM],i,100µM*
CCCN1C(=O)CCc2cc(NC(=O)CCOC)ccc21,2%,0%,i,i
O=C(NCc1cccnc1)C1CCN(C(=O)c2ncn3c2COC(c2ccc(F)cc2)C3)CC1 (stereo not drawn),-4%,-2%,?,i
O=C(NCc1ccc(F)cc1)C1CCN(Cc2ccccc2-c2ccccc2F)CC1,32µM*,·,·,32µM*
O=C1[C@@H]2C[C@@H](O)CN2C2(CN(Cc3ccccc3F)C2)C(=O)N1Cc1cccc(Cl)c1,-18%,1%,i,-37%
CC(C)(C)c1ccc2oc(CNC(=O)CN3C(=O)CNC3=O)nc2c1,-1%,0%,i,-2%
COc1ccc(CNC(=O)C[C@@H]2CCNC[C@@H]2Cc2cc(CN(C)Cc3ccccc3)on2)cc1,40µM*,-3%,i,-20%
Cc1cccc(-c2nc3ccc(C(=O)NC4CCCCC4)cc3o2)n1,i,·,·,-6%
COc1ccccc1CC(=O)N1CCN(c2cc(-c3cccs3)[nH]n2)CC1,40µM*,?,i,?
Cn1cc(-c2cnc3[nH]cc(CC(=O)Nc4cccc(OC(F)(F)F)c4)c3c2)cn1,?,?,i,?
COc1ccc(CCNC(=O)c2ccc3nnc(-c4ccc(Cl)cc4)n3c2)cc1,-6%,·,·,-21%
COc1ccccc1-c1cc2c(ccn2C)c(C(=O)NCCc2cnc[nH]2)n1,?,-2%[70.6 µM],i,?
Cc1ccc(OCC(=O)N2CC[C@@](O)(C3CCOCC3)[C@H](C)C2)cc1,-4%,-5%,i,-4%
CC1CCN([C@@H]2[C@H](O)[C@H](CO)O[C@@H]2CNC(=O)c2cccs2)CC1,1%[172 µM],6%[70.6 µM],i,3%[174 µM]
O=C1c2c(nc(CNc3ccccc3Cl)n2Cc2ccccc2)NCCN1CC1CC1,100µM*,-17%[70.6 µM],i,89µM*
O=C(NCC(=O)N1CCC(Cc2ccccc2)CC1)c1cccc(-c2ccsc2)c1,?,·,·,-25%
O=C1CC2(CCN(C(=O)c3ccc(C(F)(F)F)cc3)CC2)Oc2cc(Cl)ccc21,35µM*,-20%,i,25µM*
Cc1ccccc1CCC1CCCN(C(=O)C2(C)CC2)C1 (stereo not drawn),22µM*,-7%,?,?
O=C(NC1CCCCC1)c1ccc2nc(-c3ccncc3)oc2c1,-2%[172 µM],·,·,-6%[138 µM]
CC(C)CN(Cc1cnn(C)c1)C(=O)c1cccc(OCC(N)=O)c1,-12%,0%,i,-9%
CC(C)CNC(=O)N1CCCN(S(=O)(=O)c2ccccc2)CCC(=O)NCC1,i,8%,i,-2%
CC(C)CN1C(=O)CCc2cc(NC(=O)c3ccc4c(c3)OCO4)ccc21,40µM*,-13%,?,?
Cc1ncsc1C(=O)N1CCCC(CCc2ccc(F)cc2F)C1 (stereo not drawn),89µM*,-22%,i,?
SMILES,HEK293 tox,NPR1 antag,FLuc inh,NIH3T3 tox
O=C(NCc1ccc(F)cc1F)C1CCCCN1Cc1ccc(-c2ccsc2)cc1 (stereo not drawn),28µM*,·,·,?
CSc1ccc(-c2cccc(CN3CCC(N[S+](=O)([O-])c4ccc(C)cc4)CC3)c2)cc1,20µM*,·,·,14µM*
CCOC(=O)C1(Cc2cccc(OC)c2)CCCN(C(=O)CSc2ccncc2)C1 (stereo not drawn),28µM*,-3%,i,-12%
CN1CCC(NC(=O)Cc2c[nH]c3ncc(-c4ccccc4)cc23)CC1,?,-16%[70.6 µM],i,?
COc1ccc(-c2cnc([C@@H]3COCCN3Cc3ccc(C)cc3)[nH]2)cc1,?,-20%[70.6 µM],i,?
COC(=O)NC1CCN(c2nccc(Nc3ccccc3OC)n2)CC1,50µM*,·,·,?
CC1Oc2ccc(NC(=O)c3ccc(F)cc3F)cc2CN(Cc2ccccc2Cl)C1=O (stereo not drawn),50µM*,-21%,i,?
CC(C)(C)NC(=O)C[C@@H]1CCNC[C@@H]1Cc1cc(-c2ccc(F)cc2)on1,?,-8%[70.6 µM],i,?
COc1ccccc1C(=O)N1CCCN(C)c2ccccc21,79µM*,-11%,i,?
O=C1CC2(CCN(S(=O)(=O)c3ccccc3)CC2)Oc2ccccc21,?,2%,i,-21%
CC(=O)N1CCN(C(=O)CCc2ccnc(N3CCOCC3)c2)CC1,0%,-3%,i,-7%
CCN1C(=O)CCN(Cc2cccc(C)c2)CC12CCOCC2,-6%,·,·,-17%
CC1=C[C@@H](CN2CCN(C)CC2)[C@H](C(C)C)C[C@H]1Cc1nnc(-c2ccc(N(C)C)cc2)o1,22µM*,2%,i,40µM*
O=C(c1ccc2nc(-c3cccnc3)oc2c1)N1CCCCC1,i,·,·,-4%[138 µM]
CCc1ccccc1S(=O)(=O)N1CCCC(Cn2c(C3CC3)nc3cccnc32)C1 (stereo not drawn),40µM*,-19%,i,?
COc1ccc(-c2nc(C(C)C)nc3c2CCN(C(=O)c2ccc(C)cc2)CC3)cc1,?,5%,i,?
C#CCNC(=O)c1cc(-c2cccc(C(F)(F)F)c2)c2nncn2n1,10µM*,·,·,?
COc1ccc(-c2[nH]nc3ncc(-c4ccccc4OC)nc23)c(C)c1,89µM*,-8%[70.6 µM],i,?
Cn1nc(C(=O)N2CCC(OCCOc3ccccc3)CC2)c2ccccc21,?,-1%,40µM*,?
CC(=O)N1CCC2(CC1)CN(C(=O)c1ccc(N)nc1)Cc1ccccc1O2,i,·,·,i
CCC1Oc2ccc(NC(=O)COC)cc2CN(Cc2ccc(Cl)cc2)C1=O (stereo not drawn),?,-16%,i,?
Cc1noc(C)c1-c1cnc(Nc2ccncc2)c2c1CCO2,?,-1%[70.6 µM],i,?
COC(=O)NC1CCN(Cc2cccc(-c3ccccc3OC)c2)CC1,?,·,·,-27%
COCCNC(=O)c1ccc(-c2ccc(N3CCCCCC3)nc2)cc1,?,-3%,?,?
CN(Cc1ccccc1)C1CCOC2(CCN(C(=O)CCc3nc4ccccc4[nH]3)CC2)C1 (stereo not drawn),-5%,-11%,i,-2%
Cc1nn2c(c1-c1cccnc1N1CCOCC1)N(CCCc1ccccc1)CCC2,50µM*,?,i,?
